# TROY signal inh = inhibitors of TROY-dependent NF-kB signaling. Q293 LMP1-TROYcd NF-kB luciferase reporter, 4 h. inhibition, % at 10 µM. actives 0.98% (n = 360,000);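 active = compounds whose plate-normalised and pattern-corrected inhibition of the luciferase reporter signal at the single screening dose is 50% or more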
# TWEAK Fn14 block = blocks TWEAK-Fn14 interaction in a reporter cell assay | TWEAK-stimulated Fn14 reporter cells, luciferase luminescence, 8 h | AID 1159606 | inhibition, % at 10 µM | actives 2% (n = 360,000); in the data active = inhibition above about 50%
# HSP90 refold inh = HSP90 refolding inhibition in rabbit reticulocyte lysate; inhibition, % at 5.6 µM; actives 0.91% (n = 290,000); luciferase refolding luminescence, 3 h;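 active = inhibition above the screen-wide mean plus 3 SD, computed separately per campaign, cut at about 16% in these data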;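 also: 0% = DMSO wells and 100% = 60 µM geldanamycin wells; inhibitors lower the luminescence because luciferase stays unfolded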
# TRAIL sens C8 = caspase-8 TRAIL sensitization; NB7+C8 cells + TRAIL, ATPlite viability luminescence; inhibition (viability loss, TRAIL sensitization), % at 10 µM; actives 1% (n = 360,000);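 active = compounds causing at least 50% loss of cell viability in the single-dose screen, relative to plate controls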
# HIF-2a inh = inhibitors of HIF-2a; 786-0 RCC cells HIF-2a reporter, luciferase luminescence, overnight; inhibition, % at 18.8 µM; actives 0.72% (n = 360,000); AID 624352;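 active = inhibition of the luminescence signal of 40% or more relative to plate controls, in a single-dose primary screen at 18.75 µM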
# aSyn UTR inh = MLPCN primary screen, SNCA 5' untranslated region; alpha-synuclein 5'UTR reporter, inhibitor activity; actives 0.82% (n = 300,000); AID 1813; inhibition, % (tested at 7.5 µM); in the data active = inhibition above about 60%;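 also: H4 neuroglioblastoma cells stably carrying SNCA 5'UTR luciferase fusion; 0% = DMSO wells and 100% = positive control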
# Numbers without * were called inactive; . = no result given. Sampled rows, rich in hits. Any-hit rate of the full collection: about 3.9%.
SMILES,TROY signal inh,TWEAK Fn14 block,HSP90 refold inh,TRAIL sens C8,HIF-2a inh,aSyn UTR inh
COc1ccc(N(C(=O)c2ccncc2)S(=O)(=O)c2cccs2)cc1,13,22,3,-10,15,7
COc1ccc2c(c1)c([C@@H]1[C@H](C)[C@H]3CCCC[C@H]3CN1S(=O)(=O)c1ccc(C)cc1)cn2C,13,84*,.,9,5,.
COc1ccccc1NS(=O)(=O)c1ccc(C)c(NS(=O)(=O)c2cc(NC(C)=O)ccc2OC)c1,-15,-7,.,-5,12,.
CC(=O)NC(c1cccc([N+](=O)[O-])c1)c1ccc2cccnc2c1O (stereo not drawn),11,29,13,6,10,123*
CCN(CC)Cc1ccc(NC(=O)c2sc3cc(Cl)ccc3c2Cl)cc1,-4,-78,-3,28,-118,104*
CCn1cc(C(=O)NCc2ccc3c(c2)OCO3)c(=O)c2cc(F)c(N3CCN(C(=O)c4ccco4)CC3)cc21,40,54*,8,32,23,-7
CC(=O)C1=CCC(c2ccccc2)N(S(=O)(=O)c2ccccc2C)C1 (stereo not drawn),-4,6,.,28,18,.
COCCNC(=O)C(=O)c1c(-c2ccccc2)[nH]c2ccccc12,-12,11,0,-1,-8,17
CC(C)(COC(=O)c1ccccc1)N1CC2CCC(C1)O2,-57,-12,.,-13,-145,.
COc1ccc(-c2cc(C(=O)c3c(N)n(C)c(=O)n(C)c3=O)c3ccccc3n2)cc1,-12,-43,5,81*,-212,-57
COc1ccc2c(c1)sc(N)[n+]2Cc1cc(C)cc2cccnc12,20,-6,4,-5,28,114*
CCN(C(=O)c1ccco1)c1nnc(-c2ccc(OC)cc2)s1,-38,-4,4,69*,-230,-135
Cc1ccc(NC(=O)c2ccc(CSc3nccc(C)n3)cc2)cc1,-13,3,0,3,-92,-23
COc1ccc2nc3cc(Cl)ccc3c(C#N)c2c1,-44,-24,0,-5,-41,-7
O=C(OCC(=O)N1CCN(C(=O)c2ccco2)CC1)c1ccccc1C(=O)c1ccccc1,.,79*,-1,-14,22,5
O=C(COc1ccccc1[N+](=O)[O-])Nc1ccc(N2CCN(C(=O)c3cccs3)CC2)cc1,76*,72*,-3,33,-15,2
COC1=NC(=C(c2ccccc2)c2ccccc2)OC1=O,-4,21,.,-3,5,.
CC(/C=N/NC(=O)c1ccco1)=C\c1ccccc1,-8,30,10,69*,-201,-1
Cc1ccc(-c2nc3cc(N)ccc3o2)c(C)c1,9,46,4,58*,-85,20
COc1ccc(C2=Nn3c(nnc3-c3ccc(OC)cc3)SC2)cc1,18,-6,-2,23,15,100*
O=C(C(=NNc1ccccc1)C(=S)Nc1ccccc1)c1ccccc1,3,-1,.,-14,-28,.
C[C@@H]1CCCCO[C@@H](CN(C)C(=O)CCCN(C)C)[C@@H](C)CN([C@H](C)CO)C(=O)c2cc(N(C)C)ccc2O1,2,-8,.,-2,0,.
CCOC(=O)c1c[nH]c(=S)n(-c2ccccc2)c1=O,-4,-4,.,-5,0,16
Cc1oc2c(Cl)c(Cl)c(O)c(CN(C)C)c2c1C(=O)c1ccc(Cl)cc1,48,75*,0,5,21,6
Cc1cc(=O)[nH]c2nnc(-c3ccc(Cl)cc3)n12,-33,15,-1,68*,-138,-46
SMILES,TROY signal inh,TWEAK Fn14 block,HSP90 refold inh,TRAIL sens C8,HIF-2a inh,aSyn UTR inh
CC(C)c1c(C(=O)N/N=C/c2ccc3c(c2)OCO3)nnn1-c1nonc1N,-30,-32,-2,26,-91,-34
CC(=O)c1cccc(S(=O)(=O)N2CCN(CCOc3ccccc3)CC2)c1,4,2,.,-7,6,.
CC1CCC2(CC1)NC(=O)N(CC(=O)Nc1ccc3c(c1)OCCO3)C2=O (stereo not drawn),-52,-7,1,2,-122,-100
COc1ccc(NS(=O)(=O)c2ccc(O)c(NS(=O)(=O)c3ccc(NC(C)=O)cc3)c2)cc1,6,10,.,-3,-1,.
O=C1CC(c2cc(Br)ccc2F)c2cc3c(cc2N1)CCC3 (stereo not drawn),24,6,-2,-2,14,65*
c1ccc2c(c1)CCN(c1ncnc3nc[nH]c13)C2,7,-13,-2,0,0,15
CC1=Nc2cc(C(=O)NCc3ccco3)ccc2Sc2ccc(C)cc21,8,34,5,-31,33,101*
O=C(CCCn1c(=S)[nH]c2cc3c(cc2c1=O)OCO3)N1CCN(c2ccc(Cl)cc2)CC1,58*,17,2,21,25,16

# Screening data: PubChem, several laboratories
